Bioassay records (PubChem BioAssay)
In the library only some 0.78% were active in any assay of this set; here they are far more common.
3CLpro inhibitor = SARS-CoV 3CLpro protease inhibition | P0C6X7 | recombinant SARS-CoV 3CLpro, quenched FRET peptide cleavage | inhibition, % at 6 µM | 290,000 compounds, 0.14% hits; in the data active means inhibition above about 12%
PriA SSB inh = blocks PriA binding to SSB C-terminal tail; AlphaScreen SSBct-PriA binding, biotinylated peptide; AID 1272365; 430,000 compounds, 0.6% hits; inhibition, % at 33 µM; in the data active means inhibition mostly above about 37%, no sharp cut-off; inactive means mostly below about 20%
BJeLR lethal = kills HRASV12-expressing BJeLR cells | BJeLR (HRASV12) viability, CellTiter-Glo ATP luminescence, 48 h | inhibition, % (no concentration beside the values) | 300,000 compounds, 0.17% hits; in the data active means inhibition above about 50%
Numbers stand for hits; i = inactive; nt = no result given; ! = a repeat was not active.

SMILES	3CLpro inhibitor	PriA SSB inh	BJeLR lethal
CCCN1C(=O)/C(=C/c2cc(C)n(C)c2C)SC1=Nc1ccc(OC)cc1	i	i	i
CC(=O)Nc1ccc(SCC(=O)Nc2cccc(C)c2C)nn1	nt	i	nt
O=C(NCCn1nc(-c2ccco2)ccc1=O)c1cnn2c1OCCC2	nt	i	nt
Cc1ccc2[nH]cc(C(=O)CN3CCN(C)CC3)c2c1	i	i	i
O=C(Nc1ccc(-c2ccc3nnc(-c4ccncc4)n3n2)cc1)c1ccccc1Cl	nt	i	nt
Cc1cc(-c2nnc(NC(=O)C(C)(C)C)o2)nn1C	nt	i	nt
COc1cc(CNCCc2c[nH]c3ccccc23)ccc1OCc1ccc(F)cc1	i	40	i
COc1ccc(N2CCN(C(=O)c3ccc(COc4ccc([N+](=O)[O-])cc4)o3)CC2)cc1	i	40	i
O=C(CSc1nccn1-c1ccc(Cl)cc1)N1CCCc2ccccc21	i	56	i
CC1CCCC(=NNc2ccc([N+](=O)[O-])cc2[N+](=O)[O-])C1 (stereo unspecified)	nt	58	nt
Cc1c[nH]c2c(c1=O)c(=O)n(C)c(=O)n2C	nt	i	nt
O[C@@H]1CSCc2nc3ccccc3n2C1	nt	i	nt
O=[N+]([O-])c1ccc(C2CCCCC2=NOCc2ccc(F)cc2)c([N+](=O)[O-])c1 (stereo unspecified)	nt	45.2	nt
CC(=O)c1ccc(NC(=O)[C@@H](C)Cn2cncn2)cc1	nt	i	nt
c1cncc(-c2nc(NCCCn3ccnc3)c3ccccc3n2)c1	i	40.2	i
Oc1ccc(CN2CCc3ccccc3C2)c2cccnc12	i	101	i
CN(C)S(=O)(=O)NCCNC(=O)c1cc(OCC(F)(F)F)ccc1OCC(F)(F)F	i	i	i
O=C(NCc1cccs1)C1CN(C(=O)c2ccc3c(c2)OCO3)C1	nt	i	nt
CC(C)CCn1c(C(O)c2ccccc2)nc2ccccc21 (stereo unspecified)	nt	i	nt
COC(=O)[C@@H]1C[C@@]2(O)[C@H](O)[C@H](O)[C@H](O)C[C@H]2N1Cc1cc(OC)cc(OC)c1	nt	i	i
CCCOc1ccc(C(O)=C2C(=O)C(=O)N(CCN(C)C)C2c2ccncc2)cc1 (stereo unspecified)	nt	i	nt
CC(=O)NC(C)c1cc(Cl)c2cccnc2c1O (stereo unspecified)	nt	i	nt
Cc1ccc2sc(N(CCCN(C)C)C(=O)c3nc4ccccc4s3)nc2c1C	i	i	i
Cc1[nH]n(-c2ccccc2)c(=O)c1C=NNc1nncc(-c2ccccc2)n1	nt	i	nt
COC(=O)[C@@H]1C[C@@]2(O)[C@@H](O)[C@@H](O)[C@@H](O)C[C@H]2N1Cc1cc(OC)cc(OC)c1	nt	101	i
SMILES	3CLpro inhibitor	PriA SSB inh	BJeLR lethal
O=C(Nc1ccccc1N1CCCCC1)c1cc(S(=O)(=O)N2CCOCC2)ccc1F	nt	47.4	nt
Cc1ccc(-c2cnc(SCC(=O)Nc3cc(F)ccc3F)o2)cc1C	nt	i	nt
Oc1cc2c(cc1CN1CCc3ccccc3C1)OCO2	i	i	i
Cc1ccc(S(=O)(=O)NCCCN2CCN(c3ccccc3)CC2)cc1	nt	i	nt
CN1C(=O)CCc2cc(NS(=O)(=O)C3CCCCC3)ccc21	nt	i	nt
O=C(Nc1cc(-n2cccn2)ncn1)c1cc(-c2ccccc2)on1	nt	i	nt
COc1ccccc1-c1c(-c2ccc(OCC(=O)NN)cc2O)n[nH]c1C(F)(F)F	i	i	i
Cc1ccsc1C=C1C(=O)NC(=O)NC1=O	nt	i	nt
O=C(CSc1cccc2cccnc12)Nc1cccc([N+](=O)[O-])c1	nt	88.0	nt
COc1ccc(NC(=O)CSC2=Nc3cccnc3Nc3ccccc32)cc1OC	nt	44.0	nt
O=C(Nc1nnc(C2CCCO2)o1)c1cccc(Oc2ccccc2)c1 (stereo unspecified)	nt	74.0	nt
O=C(NCCN1CCN(c2ccccn2)CC1)c1cccs1	nt	i	nt
Cc1cc2cccnc2c2ncccc12	nt	163.0	nt
CCN(Cc1ccccc1)S(=O)(=O)c1ccc(C(=O)N(CCCN(C)C)c2nc3cc4c(cc3s2)OCO4)cc1	i	i	i
COc1ccc(Cl)cc1NC(=O)CSc1nc2c(cc1C#N)C(=O)CC(C)(C)C2	nt	i	nt
O=Nc1c2cc(-c3ccccc3)[nH]nc-2c2ccccc12	i	i	69
O=C(Nc1ccccc1[N+](=O)[O-])C(=O)N1CCN(Cc2ccc3c(c2)OCO3)CC1	nt	50	nt
CCN(Cc1ccccc1)S(=O)(=O)c1ccc(C(=O)Nc2sccc2C(=O)OC)cc1	nt	i	nt
CSc1cccc(NC(=O)C(=O)NCCN2CCN(c3ccccc3)CC2)c1	nt	i	nt
COc1cc(-c2noc(-c3cn[nH]c3-c3ccccc3)n2)ccc1OC(C)C	nt	i	nt
Nc1c(N)c2cccnc2c2ncccc12	nt	94.9	nt
O=C(O)c1ccccc1Nc1ccc([N+](=O)[O-])cc1C(=O)O	i	i	i
O=C(NCC(c1ccco1)N1CCOCC1)c1cccs1 (stereo unspecified)	nt	i	nt
CC(=CC(=O)c1ccccc1)Nc1ccc2c(c1)OCO2	nt	41	nt
O=C(NN1C(=O)CSC1=S)c1cccc2ccccc12	nt	i	nt
SMILES	3CLpro inhibitor	PriA SSB inh	BJeLR lethal
Cc1ccccc1C(=O)Nc1ccc(-c2ccc3nnc(-c4ccccn4)n3n2)cc1	nt	70	nt
Cc1ccc(NC(=S)NNc2ccc([N+](=O)[O-])cc2S(=O)(=O)Nc2ccccc2C(=O)O)cc1C	i	i	i
O=C(Cc1ccc([N+](=O)[O-])cc1)N/N=C/c1ccc([N+](=O)[O-])o1	i	i	55.4
NCC(O)COc1ccc2c(c1)OCO2 (stereo unspecified)	i	46!	i
O=C(NCC(c1ccco1)N1CCc2ccccc21)Nc1ccc(Cl)cc1 (stereo unspecified)	nt	i	nt
COc1cn2c(cc1=O)C(=O)N(CCNC(=O)COc1ccccc1C)CC2	nt	i	nt
O=C(CSCCO)Nc1cccc(C(F)(F)F)c1	i	i	i
O=C(NCCCN1CCO[C@H](c2ccccc2)C1)C(=O)NCc1ccc(F)cc1	nt	i	nt
Cc1cc(=O)[nH]c(-n2nc(-c3cccs3)cc2NC(=O)[C@H]2CC(=O)N(c3ccc(Cl)cc3)C2)n1	nt	i	nt
COc1cc2c(cc1OC)CN(C(=O)CCc1c(C)noc1C)CC2	nt	i	nt
Cc1ccc(NC(=O)c2ccc([N+](=O)[O-])cc2Cl)cc1N1CCCC1=O	nt	i	nt
O=C(NCCCn1ccnc1)C(=O)Nc1ccc2c(c1)N(S(=O)(=O)c1cccs1)CCC2	nt	51	nt
Cc1cc(N)c2cc(NC(=O)/C=C/c3ccccc3Cl)ccc2n1	i	i	107
Cc1onc(-c2ccccc2Cl)c1C(=O)Nc1nnc(-c2cc(Cl)sc2Cl)o1	nt	i	nt
O=C1C[C@@H](c2ccc(F)cc2)Sc2nc3ccccc3n21	nt	i	nt
O=C(NCCCO)C(=O)Nc1ccc2c(c1)N(S(=O)(=O)c1cccs1)CCC2	nt	i	i
O=C(NCCC(O)c1ccsc1)c1nc2ccccc2s1 (stereo unspecified)	nt	i	nt
CNc1ccc2ccccc2c1SC	nt	i	nt
COc1cc(C(=O)Nc2nnc(-c3cc(C)n(C)n3)o2)cc(OC)c1OC	nt	i	nt
OC(CN1CCN(Cc2cccnc2)CC1)c1cccs1 (stereo unspecified)	nt	i	nt
